# Assay results taken from PubChem BioAssay AID1569 (National Center for Advancing Translational Sciences (NCATS), 2009).
# Records with an inconclusive call do not appear. Activity calls are given as the source filed them. The call rests on the fitted dose curve; in most records, active means well fitted inhibition curve with a large enough effect; inconclusive means small, poorly fitted or top-dose-only effect, or effect the other way, or another doubt; inactive means no such curve, though single readings can be large or run the other way.
# Assay: Confirmation Concentration-Response Assay for lipid storage modulators; further: nearly all actives have a fitted effect of over 80% in size
# Conditions: Drosophila S3 cells, lipid droplet BODIPY/CellTracker ratio, 18-24 h
# Source text: NIH Molecular Libraries Probe Production Centers Network [MLPCN] NIH Chemical Genomics Center [NCGC] MLPCN Grant: 1 R03 MH085686-01 Assay Submitter (PI): Beller, Mathias; Max-Planck-Institut fur Biophysikalische Chemie NCGC Assay Overview: Storing lipids as a reservoir for energy or the anabolism of elementary metabolites is a common feature of probably all cells and is conserved from bacteria to humans. The universal cellular lipid storage organelle is the so-called lipid storage droplet (LD). Although ubiquitous, LDs share a simple structure composed of a hydrophobic core that harbors the storage lipids, which is shielded by a droplet-specific phospholipid monolayer to which proteins are attached. […] Exo1 identified in the primary screen (AID 1519) and several analogs were measured in the lipid storage assay as 24-point concentration-response curves to confirm potency and SAR.
# We dispensed 4 uL of cells at 1.25 x 10^6 cells/mL into LoBase Aurora COC 1,536-well plates (black walled, clear bottom) with a bottle-valve solenoid-based dispenser (Aurora) to obtain 5,000 cells/well. […] Fluorescence was detected by excitation of the fluorophores with a 488-nm laser on an Acumen Explorer (TTP Lab Tech). […] Cells were detected using channel 3 (575- 640 nm) with 5-um width and 100-um depth filters. The ratio of the total intensity in PMT channel 1 over total intensity of channel 3 was also calculated. […]
# Potency means the concentration at half of the fitted maximal effect.
row,Compound,Potency
1,COc1cc2c(cc1OC)[C@@H]1C(=O)c3ccc4c(c3O[C@@H]1CO2)C[C@H](C(C)C)O4,0.0499 µM (active)
2,O=C(Nc1cccc(Cl)c1)OC1CN2CCC1CC2 (configuration not stated),8.88 µM (active)
